# Shown is part of a subset that was picked to be rich in hits.
# T cruzi growth-1: blocks T. cruzi growth in NIH3T3 culture | actives 5.9% (n = 77,000) | T. cruzi beta-gal in NIH3T3, GalScreen luminescence, 90 h | AID 624255 | inhibition, % at 8.34 µM;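 active means mean inhibition above about 93%, with at least 55% of replicates each passing it, limit read from the data, passing the limit was not always enough; inconclusive means only one of those two conditions holds; inactive means neither condition holds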
# C diff HTS: C. difficile growth inhibition; Clostridium difficile clinical isolate growth, OD600, 24 h; active compounds read low; growth activity, negative = inhibition, % at 16 µg/mL (by protocol); actives 0.25% (n = 86,000); AID 1259249;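 active means mean growth activity at or below -80% and every replicate also at or below -80%; inconclusive means mean at or below -80% but some replicate above -80%; inactive means mean growth activity above -80%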;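 further: 0% = DMSO wells and -100% = levofloxacin 16 µg/mL wells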
# T cruzi growth-2: Trypanosoma cruzi proliferation inhibition. shares compounds with T cruzi growth-1. T. cruzi beta-gal in NIH3T3, GalScreen luminescence, 90 h. inhibition, % at 8.35 µM. actives 72% (n = 5,600). AID 651739;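 active means mean replicate inhibition above about 95% and at least 55% of replicates individually reaching it, limit read from the data; inconclusive means only one of the two criteria is met; inactive means neither criterion is met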
# T cruzi growth-3: blocks T. cruzi growth in NIH3T3 host cells; inhibition, % at 2.09 µM; AID 651740; actives 21% (n = 5,600); shares compounds with T cruzi growth-1; T. cruzi beta-gal in NIH3T3, GalScreen luminescence, 90 h;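 active means mean inhibition above about 95%, with at least 55% of replicates also reaching it, limit read from the data; inconclusive means meets just one of the two conditions; inactive means meets neither condition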;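 further: plate controls were neutral control median for no effect and positive control median for full effect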
# 3T3 cytotox: kills mouse NIH/3T3 fibroblasts. shares compounds with T cruzi growth-1. NIH/3T3 viability, CellTiter-Glo ATP luminescence, 90 h. cytotoxicity (signal decrease), % at 8.35 µM. actives 14% (n = 5,600);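 active means mean signal decrease across replicates above about 35% based on untreated-well scatter, with enough replicates individually passing, limit read from the data; inconclusive means no rule stated though some were filed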;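 further: 0% = median of neutral control wells and 100% = median of positive control wells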
# NIH3T3 tox 2: kills mouse NIH/3T3 fibroblasts | inhibition, % at 24.9 µM | AID 651744 | NIH/3T3 viability, CellTiter-Glo ATP luminescence, 90 h | shares compounds with T cruzi growth-1 | actives 56% (n = 5,600);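 active means mean loss of cell viability signal at or above a set limit, and enough replicates individually reaching it; inconclusive means meets only the mean limit or only the replicate share; inactive means meets neither condition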;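 further: 0% = median of neutral control wells and 100% = median of positive control wells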
# Active calls of the source: *; ? = inconclusive; nt = no result given; ! = repeats disagree.
SMILES,T cruzi growth-1,C diff HTS,T cruzi growth-2,T cruzi growth-3,3T3 cytotox,NIH3T3 tox 2
C[C@@H]1CN([C@@H](C)CO)S(=O)(=O)c2ccc(-c3ccncc3)cc2O[C@H]1CN(C)Cc1cccnc1,80,1,nt,nt,nt,nt
COc1ccc(CN(C)C[C@@H]2OCCCC[C@H](C)Oc3ccc(NS(=O)(=O)c4ccc(Cl)cc4)cc3C(=O)N([C@H](C)CO)C[C@H]2C)cc1,?,16,97*,110*,31,103*
C[C@@H]1CCCCO[C@H](CN(C)C(=O)Nc2ccc(C(F)(F)F)cc2)[C@@H](C)CN([C@@H](C)CO)C(=O)c2cc(NC(=O)c3ccncc3)ccc2O1,72,3,nt,nt,nt,nt
COc1ccc(-c2ccc3c(c2)[C@@H]2[C@@H](CCN2C(=O)CN2CCOCC2)[C@@H](CO)N3)cc1,60,-19,nt,nt,nt,nt
C[C@H](CO)N1C[C@H](C)[C@H](CN(C)Cc2cccc(C(F)(F)F)c2)Oc2ncc(-c3ccccc3)cc2C1=O,119*,7,99*,7,13,-28
C[C@H](CO)N1C[C@H](C)[C@H](CN(C)Cc2cccnc2)Oc2ncc(C#CCc3ccccc3)cc2C1=O,71,-6,nt,nt,nt,nt
C[C@H](CO)N1C[C@H](C)[C@H](CN(C)C(=O)Nc2ccc3c(c2)OCO3)OCCCC[C@H](C)Oc2ccc(NS(=O)(=O)c3ccc(Cl)cc3)cc2C1=O,97*,-1,113*,57,-23,-26
CCC(=O)N(C)C[C@H]1Oc2cc(C#CC3CCCCC3)ccc2S(=O)(=O)N([C@H](C)CO)C[C@@H]1C,108*,-4,102*,70,12,83*
COc1ccccc1-c1cnc2c(c1)C(=O)N([C@H](C)CO)C[C@H](C)[C@H](CN(C)C(C)=O)O2,?,-4,35,2,19,-6
Cc1ccc(S(=O)(=O)N(C)C[C@H]2Oc3cc(Br)ccc3S(=O)(=O)N([C@H](C)CO)C[C@H]2C)cc1,67,14,nt,nt,nt,nt
C[C@H](CO)N1C[C@H](C)[C@@H](CN(C)Cc2ccc(Cl)c(Cl)c2)Oc2c(NC(=O)Nc3ccc4c(c3)OCO4)cccc2C1=O,85,nt,nt,nt,nt,nt
O=C(N[C@@H]1CC[C@@H](CC(=O)N2CCOCC2)O[C@H]1CO)c1ccccn1,20,2,nt,nt,nt,nt
C[C@H]1CN([C@@H](C)CO)C(=O)CCCn2cc(nn2)CO[C@H]1CN(C)S(=O)(=O)c1ccccc1C#N,nt,1,nt,nt,nt,nt
Cc1noc(C)c1NC(=O)N(C)C[C@@H]1Oc2ccc(NC(=O)Nc3cccc4ccccc34)cc2CC(=O)N([C@@H](C)CO)C[C@@H]1C,-8,2,nt,nt,nt,nt
COc1ccc2c3c([nH]c2c1)[C@H](CO)N(C(=O)c1cccc(F)c1)CC31CN(C(=O)c2cccc(F)c2)C1,nt,2,nt,nt,nt,nt
CCCC(=O)N1CC2(CCN(CC3CCCC3)CC2)c2c([nH]c3cc(OC)ccc23)[C@@H]1CO,nt,-5,nt,nt,nt,nt
COc1ccc(NC(=O)Nc2ccc3c(c2)CC(=O)N([C@@H](C)CO)C[C@@H](C)[C@H](CN(C)C(=O)Nc2cccc4ccccc24)O3)cc1,53,0,nt,nt,nt,nt
O=C(C[C@H]1C[C@@H]2c3cc(NC(=O)c4ccc5c(c4)OCO5)ccc3O[C@@H]2[C@@H](CO)O1)NCc1ccc(Oc2ccccc2)cc1,148*,-5,111*,43,42*,34*
Cc1cccc(CN(C)C[C@@H]2Oc3ncc(-c4cccc(C(F)(F)F)c4)cc3C(=O)N([C@H](C)CO)C[C@@H]2C)c1,84,31,nt,nt,nt,nt
CCC(=O)N1CC[C@@H]2[C@H]1c1cc(-c3ccc(C#N)cc3)ccc1N(C)[C@H]2CO,81,1,nt,nt,nt,nt
CN(C)C(=O)C[C@@H]1C[C@@H]2c3cc(NC(=O)C4CCC4)ccc3O[C@@H]2[C@@H](CO)O1,20,-1,nt,nt,nt,nt
N#Cc1ccc(-c2ccc3c(c2)[C@@H]2[C@@H](CCN2C(=O)c2ccncc2)[C@H](CO)N3)cc1,77,-7,nt,nt,nt,nt
C[C@H](CO)N1C[C@H](C)[C@@H](CN(C)S(=O)(=O)c2ccc(F)cc2)Oc2ccc(NC(=O)Nc3ccc(F)cc3)cc2C1=O,28,1,nt,nt,nt,nt
CNC[C@H]1Oc2cc(C#Cc3ccccc3)ccc2S(=O)(=O)N([C@H](C)CO)C[C@@H]1C,nt,26,nt,nt,nt,nt
Cc1ccc(S(=O)(=O)N(C)C[C@@H]2OCCCC[C@@H](C)Oc3ccc(NS(=O)(=O)c4ccccc4)cc3C(=O)N([C@@H](C)CO)C[C@H]2C)cc1,52,3,nt,nt,nt,nt
SMILES,T cruzi growth-1,C diff HTS,T cruzi growth-2,T cruzi growth-3,3T3 cytotox,NIH3T3 tox 2
C[C@H](CO)N1C[C@H](C)[C@H](CN(C)Cc2ccc(-c3ccccc3)cc2)Oc2ccc(NS(=O)(=O)c3ccc(F)cc3)cc2C1=O,75,19,nt,nt,nt,nt
C[C@H](CO)N1C[C@H](C)[C@@H](CN(C)C(=O)Nc2cccc3ccccc23)Oc2ccc(NC(=O)Nc3ccc(C(F)(F)F)cc3)cc2C1=O,26,-8,nt,nt,nt,nt
COc1ccc(C#Cc2cnc3c(c2)C(=O)N([C@H](C)CO)C[C@@H](C)[C@H](CN(C)C(C)=O)O3)cc1,?,-1,32,8,14,33*
COCC(=O)N1CC[C@@H]2[C@@H](CO)N(C)c3ccc(-c4ccc(F)cc4)cc3[C@@H]21,86,-4,nt,nt,nt,nt
C[C@@H]1CN([C@@H](C)CO)C(=O)c2cc(C#CCC3CCCC3)cnc2O[C@H]1CN(C)Cc1ccccn1,110*,-34,105*,47,2,104*
COc1ccccc1NC(=O)N1CCCCN2[C@H](CO)[C@H](c3ccc(-c4ccccc4)cc3)[C@@H]2C1,111*,-4,105*,93,18,32*
COc1ccc(NC(=O)N2CCCCN3[C@@H](CO)[C@@H](c4ccc(-c5ccccc5C)cc4)[C@@H]3C2)cc1,108*,45,83,82,111*,102*
COc1ccc(NC(=O)N(C)C[C@@H]2OCCCC[C@H](C)Oc3ccc(N(C)C)cc3C(=O)N([C@H](C)CO)C[C@@H]2C)cc1,41,-1,nt,nt,nt,nt
COCCNC(=O)[C@@H]1[C@@H](CO)[C@@H]2Cn3c(cccc3=O)[C@@H]2N1Cc1ccccc1OC,nt,1,nt,nt,nt,nt
COc1ccc(NC(=O)Nc2ccc3c(c2)C(=O)N([C@@H](C)CO)C[C@@H](C)[C@H](CN(C)S(=O)(=O)c2ccc(OC)cc2)OCCCC[C@H](C)O3)cc1,16,-1,nt,nt,nt,nt
CC=Cc1ccc2n(c1=O)C[C@H]1[C@H](CO)[C@@H](C(=O)NCC3CC3)[C@@H]2N1Cc1ccccc1F (mixture of isomers),80,1,nt,nt,nt,nt
CO[C@@H]1CN(C)C(=O)c2cc(NC(=O)C3CC3)ccc2OC[C@@H](C)N(CCc2ccccc2)C[C@@H]1C,1,11,nt,nt,nt,nt
O=C(O)[C@H]1[C@H](CO)[C@H]2Cn3c(ccc(-c4cncnc4)c3=O)[C@H]2N1C(=O)C1CCCCC1,47,2,nt,nt,nt,nt
